Experimental data from PubChem BioAssay (Tox21).
Inconclusive results are not listed. A call without a number means that no potency is given here. A number with no mark means an inactive call. Active and inactive are the calls of the source. The call rests on the fitted dose curve.

Experiment: p53 small molecule agonists, cell-based qHTS assay with human liver microsomes (AID 1963577)
Method in brief: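 In this qHTS, p53 response-element beta-lactamase cells receive test compound together with a microsome/NADPH activating system (0.5 mg/mL final each) and are incubated 16 h at 37 C before LiveBLAzer fluorescence detection.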

Question: With CC1(C)[C@@H]2CC[C@@]1(C)[C@H](O)C2 as the compound, how does the Potency read?
Answer: inactive

Question: Which Potency does the source give for COc1cc(C=O)ccc1OC(=O)C(C)C here?
Answer: inactive

Question: Which Potency does the source give for Cc1ccc(C2OC[C@@H]3OC(c4ccc(C)cc4)O[C@H]([C@H](O)CO)[C@@H]3O2)cc1 (some centres undefined) here?
Answer: inactive

Question: For Cc1ccc(C(=O)c2cc(O)c(O)c([N+](=O)[O-])c2)cc1, which Potency is on record?
Answer: inactive

Question: With CC(COC(=O)c1ccccc1)OC(=O)c1ccccc1 (centres undefined) as the compound, how does the Potency read?
Answer: inactive

Question: With C=CCCC as the compound, how does the Potency read?
Answer: inactive

Question: For N=C(N)c1ccccc1, which Potency is on record?
Answer: inactive

Question: For CCCCCCCCCCCCCCCCBr, which activation is on record?
Answer: -0.838% [at 13.5 µM]

Question: For C1CSCCS1, which Potency is on record?
Answer: inactive

Question: With C[C@@H]1O[C@@H](OC[C@H]2O[C@@H](Oc3c(-c4ccc(O)c(O)c4)oc4cc(O)cc(O)c4c3=O)[C@H](O)[C@@H](O)[C@@H]2O)[C@H](O)[C@H](O)[C@H]1O as the compound, how does the Potency read?
Answer: inactive

Question: With CC(C)C(=O)OCCOc1ccccc1 as the compound, how does the Potency read?
Answer: inactive

Question: With CCCCC(O)/C=C(C)/C=C/C=C/C(=O)N1CCCC1=O (centres undefined) as the compound, how does the Potency read?
Answer: inactive

Question: With O=C(Nc1ccc([N+](=O)[O-])cc1Cl)c1cc(Cl)ccc1O as the compound, how does the Potency read?
Answer: inactive

Question: For C=C(C)C(=O)OCCNC(C)(C)C, which Potency is on record?
Answer: inactive

Question: With CC[C@H](C)[C@H](N)C(=O)O as the compound, how does the Potency read?
Answer: inactive

Question: Which Potency does the source give for N[C@@H](CCC(=O)Nc1ccc([N+](=O)[O-])cc1)C(=O)O here?
Answer: inactive

Question: With CCCCCCCCCC/C=C/C#N as the compound, how does the Potency read?
Answer: inactive

Question: With C=CC(C)(CCC=C(C)C)OC=O (centres undefined) as the compound, how does the Potency read?
Answer: inactive

Question: With Cn1c(=O)c2[nH]c(Br)nc2n(C)c1=O as the compound, how does the Potency read?
Answer: inactive

Question: Which Potency does the source give for CN(CC1(C)CCCO1)S(=O)(=O)c1ccc(Cl)c(S(N)(=O)=O)c1 (centres undefined) here?
Answer: inactive

Question: With COC(=O)CCCCC(=O)O as the compound, how does the Potency read?
Answer: inactive

Question: For CC(C)=CCC/C(C)=C/C#N, which Potency is on record?
Answer: inactive

Question: For C=CCOCC(CO)(COCC=C)COCC=C, which Potency is on record?
Answer: inactive

Question: With CCC(C)SSC(C)CC (centres undefined) as the compound, how does the Potency read?
Answer: inactive
